In PubChem BioAssay AID1159580 (chemical genetic matrix, 2015):
Several values for one entry are separate records, joined by “and”; a condition that tells them apart may be missing. Equal entries are not always repeated. Screen size: about 5,500 compounds; about 2,000 (36%) were called active. About 18% were inconclusive and are not listed. Rule as the data show it: active = normalized growth mostly below about 0.91 (no sharp cut-off); inconclusive = no clear call, values can overlap the other calls; inactive = mostly above about 0.92. Some of the results follow. More than one record can exist for a structure, and the calls need not agree.

Experiment: chemical genetic growth profiling, strain panel (AID 1159580);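 also: tested at 20 µM; growth read once vehicle control cultures reached saturation at 30 °C; 1 = growth at the plate median or of vehicle wells; lower values mean less growth of the strain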
Conditions: growth OD

O=c1c2ccccc2[se]n1-c1ccccc1
normalized growth (S. cerevisiae deletion strains, locus YJR075W, strain HOC1, stronger effect = lower value): 0.0678 (active) | normalized growth (S. cerevisiae deletion strains, locus YKL068W, stronger effect = lower value): 0.0623 (active) | normalized growth (S. cerevisiae deletion strains, locus YKL085W, strain MDH1 (second series), stronger effect = lower value): 0.0549 (active) | normalized growth (S. cerevisiae deletion strains, locus YKL085W, strain MDH1, stronger effect = lower value): 0.0549 (active) | normalized growth (S. cerevisiae deletion strains, locus YKL160W, strain elf1, stronger effect = lower value): 0.0672 (active) | normalized growth (S. cerevisiae deletion strains, locus YKL190W, strain CNB1, stronger effect = lower value): 0.0495 (active) | normalized growth (S. cerevisiae deletion strains, locus YKR001C, strain vps1, stronger effect = lower value): 0.064 (active) | normalized growth (S. cerevisiae deletion strains, locus YKR026C, strain gcn3, stronger effect = lower value): 0.0615 (active) | normalized growth (S. cerevisiae deletion strains, locus YKR091W, strain srl3, stronger effect = lower value): 0.0622 (active) | normalized growth (S. cerevisiae deletion strains, locus YLL001W, strain dnm1, stronger effect = lower value): 0.0729 (active) | normalized growth (S. cerevisiae deletion strains, locus YLL026W, stronger effect = lower value): 0.0595 (active) | normalized growth (S. cerevisiae deletion strains, locus YLL041C, strain sdh2, stronger effect = lower value): 0.0595 (active) | normalized growth (S. cerevisiae deletion strains, locus YLR027C, strain aat2, stronger effect = lower value): 0.0567 (active) | normalized growth (S. cerevisiae deletion strains, locus YLR039C, strain RIC1, stronger effect = lower value): 0.0906 (active) | normalized growth (S. cerevisiae deletion strains, locus YLR058C, strain SHM2, stronger effect = lower value): 0.955 (inactive) | normalized growth (S. cerevisiae deletion strains, locus YLR102C, strain apc9, stronger effect = lower value): 0.0627 (active) | normalized growth (S. cerevisiae deletion strains, locus YLR113W, strain HOG1, stronger effect = lower value): 0.138 (active) | normalized growth (S. cerevisiae deletion strains, locus YLR221C, strain rsa3, stronger effect = lower value): 0.061 (active) | normalized growth (S. cerevisiae deletion strains, locus YLR258W, strain gsy2, stronger effect = lower value): 0.0609 (active) | normalized growth (S. cerevisiae deletion strains, locus YLR262C, strain YPT6 (second series), stronger effect = lower value): 0.0795 (active) | normalized growth (S. cerevisiae deletion strains, locus YLR262C, strain YPT6, stronger effect = lower value): 0.0981 (active) | normalized growth (S. cerevisiae deletion strains, locus YLR268W, strain sec22, stronger effect = lower value): 0.0733 (active) | normalized growth (S. cerevisiae deletion strains, locus YLR320W, strain mms22, stronger effect = lower value): 0.0819 (active) | normalized growth (S. cerevisiae deletion strains, locus YLR330W, strain CHS5, stronger effect = lower value): 0.0552 (active) | normalized growth (S. cerevisiae deletion strains, locus YLR342W, strain FKS1 (second series), stronger effect = lower value): 0.0785 (active) | normalized growth (S. cerevisiae deletion strains, locus YLR342W, strain FKS1, stronger effect = lower value): 0.0773 (active) | normalized growth (S. cerevisiae deletion strains, locus YLR357W, strain rsc2, stronger effect = lower value): 0.117 (active) | normalized growth (S. cerevisiae deletion strains, locus YLR370C, strain arc18, stronger effect = lower value): 0.0623 (active) | normalized growth (S. cerevisiae deletion strains, locus YLR371W, strain rom2, stronger effect = lower value): 0.0624 (active) | normalized growth (S. cerevisiae deletion strains, locus YLR384C, strain iki3, stronger effect = lower value): 0.554 (active) | normalized growth (S. cerevisiae deletion strains, locus YLR418C, strain cdc73, stronger effect = lower value): 0.0967 (active) | normalized growth (S. cerevisiae deletion strains, locus YML016C, strain PPZ1, stronger effect = lower value): 0.0497 (active) | normalized growth (S. cerevisiae deletion strains, locus YML032C, strain rad52, stronger effect = lower value): 0.832 (active) | normalized growth (S. cerevisiae deletion strains, locus YML120C, strain ndi1, stronger effect = lower value): 0.724 (active) | normalized growth (S. cerevisiae deletion strains, locus YML124C, strain tub3, stronger effect = lower value): 0.0602 (active) | normalized growth (S. cerevisiae deletion strains, locus YMR058W, strain fet3, stronger effect = lower value): 0.062 (active) | normalized growth (S. cerevisiae deletion strains, locus YMR078C, strain ctf18, stronger effect = lower value): 0.0748 (active) | normalized growth (S. cerevisiae deletion strains, locus YMR125W, strain sto1, stronger effect = lower value): 0.0783 (active) | normalized growth (S. cerevisiae deletion strains, locus YMR129W, stronger effect = lower value): 0.0579 (active) | normalized growth (S. cerevisiae deletion strains, locus YMR205C, strain PFK2, stronger effect = lower value): 0.134 (active) | normalized growth (S. cerevisiae deletion strains, locus YMR223W, strain ubp8, stronger effect = lower value): 0.0699 (active) | normalized growth (S. cerevisiae deletion strains, locus YMR231W, strain pep5, stronger effect = lower value): 0.0661 (active) | normalized growth (S. cerevisiae deletion strains, locus YMR263W, strain SAP30, stronger effect = lower value): 0.065 (active) | normalized growth (S. cerevisiae deletion strains, locus YMR307W, strain GAS1, stronger effect = lower value): 0.116 (active) and 0.922 (inactive) | normalized growth (S. cerevisiae deletion strains, locus YNL067W, strain RPL9B, stronger effect = lower value): 0.0566 (active) | normalized growth (S. cerevisiae deletion strains, locus YNL071W, strain lat1, stronger effect = lower value): 0.0612 (active) | normalized growth (S. cerevisiae deletion strains, locus YNL128W, strain TEP1, stronger effect = lower value): 0.0628 (active) | normalized growth (S. cerevisiae deletion strains, locus YNL153C, strain GIM3, stronger effect = lower value): 0.0713 (active) and 0.0822 (active) | normalized growth (S. cerevisiae deletion strains, locus YNL175C, strain NOP13, stronger effect = lower value): 0.998 (inactive) | normalized growth (S. cerevisiae deletion strains, locus YNL183C, strain NPR1, stronger effect = lower value): 0.841 (inactive) | normalized growth (S. cerevisiae deletion strains, locus YNL197C, strain WHI3, stronger effect = lower value): 0.924 (inactive) | normalized growth (S. cerevisiae deletion strains, locus YNL209W, strain ssb2, stronger effect = lower value): 0.0633 (active) | normalized growth (S. cerevisiae deletion strains, locus YNL224C, strain SQS1, stronger effect = lower value): 0.826 (active) | normalized growth (S. cerevisiae deletion strains, locus YNL233W, strain BNI4, stronger effect = lower value): 0.0552 (active) | normalized growth (S. cerevisiae deletion strains, locus YNL248C, strain rpa49, stronger effect = lower value): 0.0871 (active) | normalized growth (S. cerevisiae deletion strains, locus YNL250W, strain rad50, stronger effect = lower value): 0.101 (active) | normalized growth (S. cerevisiae deletion strains, locus YNL271C, strain bni1, stronger effect = lower value): 0.0626 (active) | normalized growth (S. cerevisiae deletion strains, locus YNL298W, strain CLA4, stronger effect = lower value): 0.0625 (active) | normalized growth (S. cerevisiae deletion strains, locus YNL307C, strain MCK1, stronger effect = lower value): 0.0743 (active) | normalized growth (S. cerevisiae deletion strains, locus YNL322C, strain KRE1 (second series), stronger effect = lower value): 0.299 (active) | normalized growth (S. cerevisiae deletion strains, locus YNL322C, strain KRE1, stronger effect = lower value): 0.0495 (active) and 0.989 (inactive) | normalized growth (S. cerevisiae deletion strains, locus YNR049C, strain mso1, stronger effect = lower value): 0.0582 (active) | normalized growth (S. cerevisiae deletion strains, locus YNR052C, strain pop2, stronger effect = lower value): 0.851 (active) | normalized growth (S. cerevisiae deletion strains, locus YOL006C, strain TOP1, stronger effect = lower value): 0.102 (active) | normalized growth (S. cerevisiae deletion strains, locus YOL012C, strain htz1): 0.238 (inactive) | normalized growth (S. cerevisiae deletion strains, locus YOL147C, strain pex11, stronger effect = lower value): 1.01 (inactive) | normalized growth (S. cerevisiae deletion strains, locus YOR001W, strain rrp6, stronger effect = lower value): 0.459 (active) | normalized growth (S. cerevisiae deletion strains, locus YOR061W, strain CKA2, stronger effect = lower value): 0.0469 (active) | normalized growth (S. cerevisiae deletion strains, locus YOR069W, strain VPS5, stronger effect = lower value): 0.0489 (active) | normalized growth (S. cerevisiae deletion strains, locus YOR070C, strain gyp1, stronger effect = lower value): 0.0603 (active) | normalized growth (S. cerevisiae deletion strains, locus YOR080W, strain dia2, stronger effect = lower value): 0.803 (active) | normalized growth (S. cerevisiae deletion strains, locus YOR083W, strain WHI5 (second series), stronger effect = lower value): 0.0766 (active) | normalized growth (S. cerevisiae deletion strains, locus YOR083W, strain WHI5, stronger effect = lower value): 0.0645 (active) | normalized growth (S. cerevisiae deletion strains, locus YOR106W, strain vam3, stronger effect = lower value): 0.0667 (active) | normalized growth (S. cerevisiae deletion strains, locus YOR136W, strain idh2, stronger effect = lower value): 0.0722 (active) | normalized growth (S. cerevisiae deletion strains, locus YOR144C, strain elg1, stronger effect = lower value): 1.01 (inactive) | normalized growth (S. cerevisiae deletion strains, locus YOR184W, strain ser1, stronger effect = lower value): 0.0757 (active) | normalized growth (S. cerevisiae deletion strains, locus YOR231W, strain MKK1, stronger effect = lower value): 0.118 (active) | normalized growth (S. cerevisiae deletion strains, locus YOR265W, strain rbl2, stronger effect = lower value): 0.0602 (active) | normalized growth (S. cerevisiae deletion strains, locus YOR270C, strain vph1, stronger effect = lower value): 0.103 (active) | normalized growth (S. cerevisiae deletion strains, locus YOR290C, strain snf2, stronger effect = lower value): 0.888 (inactive) | normalized growth (S. cerevisiae deletion strains, locus YOR316C, strain cot1, stronger effect = lower value): 0.063 (active) | normalized growth (S. cerevisiae deletion strains, locus YPL051W, strain arl3, stronger effect = lower value): 0.0663 (active) | normalized growth (S. cerevisiae deletion strains, locus YPL055C, strain LGE1, stronger effect = lower value): 0.0731 (active) | normalized growth (S. cerevisiae deletion strains, locus YPL078C, strain atp4, stronger effect = lower value): 0.707 (active) | normalized growth (S. cerevisiae deletion strains, locus YPL106C, strain sse1, stronger effect = lower value): 0.105 (active) | normalized growth (S. cerevisiae deletion strains, locus YPL240C, strain hsp82, stronger effect = lower value): 0.0588 (active) | normalized growth (S. cerevisiae deletion strains, locus YPL241C, strain CIN2, stronger effect = lower value): 0.0501 (active) and 0.992 (inactive) | normalized growth (S. cerevisiae deletion strains, locus YPL256C, strain CLN2, stronger effect = lower value): 0.113 (active) | normalized growth (S. cerevisiae deletion strains, locus YPR119W, strain clb2, stronger effect = lower value): 0.0638 (active) | normalized growth (S. cerevisiae deletion strains, locus YPR141C, strain kar3, stronger effect = lower value): 0.0669 (active) | normalized growth (S. cerevisiae deletion strains, locus YPR163C, strain tif3, stronger effect = lower value): 0.0717 (active) | normalized growth (S. cerevisiae deletion strains, locus YPR167C, strain met16, stronger effect = lower value): 0.0625 (active) | normalized growth (S. cerevisiae deletion strains, strain wtn01, stronger effect = lower value): 0.0617 (active) | normalized growth (S. cerevisiae strains, strain wild type, stronger effect = lower value): 0.0481 (active)
